Laboratory results from ChEMBL document CHEMBL1201862, “PubChem BioAssay data set” (2004).
Screen size: about 54,000 sequences; about 2,800 (5.2%) were called active. Cut-off read from the data, not from the text of the source: active = GI50 up to about 1.1 µM and inactive = higher. These entries were drawn from the full list. Results with a measured potency or affinity are listed apart.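 These data come from cells grown in 96-well plates and exposed to compound for 48 hours at five concentrations. GI50 is the concentration that inhibits growth by half.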

What follows are substances tested on NCI-H226 (assay: NCI tumour cell line growth inhibition, 48 h).

Substance	GI50 [µM]
cis-Bis[[(trimethylsilyl)methyl]amino]tetrachloroplatinum(IV), CHEMBL2146191	13.6
CISPLATIN, CHEMBL11359	5.05
[Bis(aminomethyl)dimethylsilane]tetrachloroplatinum(IV), CHEMBL2146190	4.49
[Bis(aminomethyl)tetramethylenesilane]tetrachloropaltinum(IV), CHEMBL2146189	8.18
mu-(1,7-nanodiamine-N,N')bis-(cis-aminedichloroplatimum (II)), CHEMBL2146215	1.07
[Bis(aminomethyl)tetramethylenesilane]dichloropaltinum(II), CHEMBL2146205	32.9
[Bis(aminomethyl)pentamethylenesilane]dichloropaltinum(II), CHEMBL2146202	1.43
[Bis(aminomethyl)ethylmethylsilane]tetrachloroplatinum(IV), CHEMBL2146192	5.75
[Bis(aminomethyl)diethylsilane]tetrachloroplatinum(IV), CHEMBL2146203	1.5
[Bis(aminomethyl)pentamethylenesilane]tetrachloropaltinum(IV), CHEMBL2146204	3.88
[Bis(aminomethyl)dimethylsilane]dichloroplatinum (II), CHEMBL2146201	35.8
